Assay [1] can be described thus: qHTS assay to identify small molecule agonists of the vitamin D receptor (VDR) signaling pathway - cell viability counter screen (AID 743224). Further: nearly all actives have a fitted effect of over 50% in size. Summed up: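 In parallel with the bla FRET readout, cytotoxicity toward VDR-bla cells after 16 h compound exposure was assessed by CellTiter-Glo, with luminescence recorded after a 30 min room-temperature incubation.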
A short description of assay [2]: qHTS assay to identify small molecule antagonists of the vitamin D receptor (VDR) signaling pathway - cell viability counter screen (AID 743225). Further: nearly all actives have a fitted effect of over 50% in size. The essentials:
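Cytotoxicity counter screen read by CellTiter-Glo luminescence (30 min, room temperature) in the same wells as the VDR-bla antagonist readout. HEK 293T VDR-UAS-bla cells had 16 h at 37C with compound and 3 nM (final) 1-alpha,25-dihydroxyvitamin D3, then 2 h with FRET substrate.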

A short description of assay [3]: qHTS assay to identify small molecule agonists of the NFkB signaling pathway (AID 1159509; active means well fitted curve in the direction sought with a large enough effect in the signal ratio in the repeat runs, not every such curve was filed as active; the % refers to the signal ratio). The essentials:
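Readout: FRET fluorescence, 405 nm excitation, 460/530 nm emission; beta-lactamase expression disrupts FRET. Cells: ME-180 stably carrying NF-kB-driven bla reporter. Compound exposure 5 hr, 37 C, 5% CO2.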

Assay [4] can be described thus: qHTS assay to identify small molecule agonists of the NFkB signaling pathway - cell viability counter screen (AID 1159515; calls by dose curve; further: nearly all actives have a fitted effect of over 55% in size). The essentials: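 Plate 2,000 NFkB-bla ME-180 cells/well; incubate overnight. Add compounds, 5 hr at 37 C. Add FRET substrate, 1.5 hr RT. Add CellTiter-Glo, 30 min RT; read luminescence.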
The nature of assay [5]: qHTS assay to identify small molecule agonists of the endoplasmic reticulum stress response signaling pathway (AID 1159516; active means well fitted activation curve with a large enough effect in the signal ratio in the repeat runs, not every such curve was filed as active; the % refers to the signal ratio). The essentials:
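Beta-lactamase expression from the ER stress response element in HeLa reporter cells is quantified with the LiveBLAzer B/G FRET substrate, read at 405 nm excitation after 2 hr at room temperature, following 5 hr compound treatment at 37 C.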

Assay [6] can be described thus: qHTS assay to identify small molecule agonists of the endoplasmic reticulum stress response signaling pathway - cell viability counter screen (AID 1159517; calls by dose curve; further: nearly all actives have a fitted effect of over 50% in size). The essentials:
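Cytotoxicity of test compounds toward ESRE-bla HeLa cells was assessed after 5 hr exposure. The luminescent CellTiter-Glo signal was measured 30 min after reagent addition.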

A short description of assay [7]: qHTS assay to identify small molecule antagonists of the retinoid-related orphan receptor gamma (ROR-gamma) signaling pathway - cell viability counter screen (AID 1159520). Further: nearly all actives have a fitted effect of over 50% in size. Summed up:
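Tet-on ROR gamma CHO cells (1,000/well) were plated 4 hr, given compounds in DMSO for 2 hr at 37 C, then induced with 1 uM final doxycycline for 16 hr. Viability was read as ATP by CellTiter-Glo luminescence after 30 min.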

A short description of assay [8]: qHTS assay to identify small molecule agonists of the AP-1 signaling pathway - cell viability counter screen (AID 1159525; calls by dose curve; further: nearly all actives have a fitted effect of over 55% in size). The essentials:
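Each titration point was normalised to DMSO and tetra n-octyl ammonium bromide controls. The read was Cell Titer Glo luminescence after 30 min at RT, following 5 h compound exposure of ME-180 AP-1-bla cells at 37 °C.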

Assay [9] is described as follows: qHTS assay to identify small molecule agonists of the AP-1 signaling pathway (AID 1159526; calls by dose curve).
The target of assay [10] is Retinoic acid receptor RXR-alpha (Homo sapiens) (UniProt P19793). Nature of the assay: qHTS assay to identify small molecule agonists of the RXR signaling pathway (AID 1159527; calls by dose curve; further: nearly all actives have a fitted effect of over 35% in size). Summed up:
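Agonist-mode beta-lactamase reporter assay: HEK 293T RXR-alpha-UAS-bla cells treated 16 hr at 37 C with compounds, 9-cis retinoic acid as positive control. LiveBLAzer FRET substrate, 405 nm excitation, 460/530 nm emission.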

Assay [11] is described as follows: qHTS assay to identify small molecule agonists of the RXR signaling pathway - cell viability counter screen (AID 1159529). Further: nearly all actives have a fitted effect of over 50% in size. The essentials:
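CellTiter-Glo luminescence gave viability in the wells also read for beta-lactamase. Cells (RXR-alpha-UAS-bla HEK 293T, 2% charcoal-stripped FBS medium) had 5 hr plating, then 16 hr compound exposure at 37 C; tetraoctyl ammonium bromide served as positive control.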

Assay [12] can be described thus: qHTS assay to identify small molecule antagonists of the retinoid acid receptor (RAR) signaling pathway - cell viability counter screen (AID 1159551). Further: nearly all actives have a fitted effect of over 35% in size. The essentials:
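Viability of C3RL4 cells is quantified from ATP by luminescence after 6 h treatment at 37 C with compounds and 1 uM retinol.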

The nature of assay [13]: qHTS assay to identify small molecule antagonists of the retinoic acid receptor (RAR) signaling pathway (AID 1159552; further: nearly all actives have a fitted effect of over 50% in size). The essentials:
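Luminescent RARE reporter read-out in C3RL4 cells: 6 hr co-treatment at 37 C of test compounds with retinol at 1 uM final. Cells plated overnight beforehand; luciferase reagent incubated 30 min at room temperature before reading.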

Assay [14] in a line: qHTS assay to identify small molecule agonists of the retinoic acid receptor (RAR) signaling pathway (AID 1159553). As to conditions: C3RL4 RARE luciferase reporter, agonist, 6 h; activation: at 73.3 µM (top of the series) unless noted. The essentials: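 Compounds dissolved in DMSO were pinned onto C3RL4 cells seeded the previous day, and plates were held 6 hr at 37 C. RARE-driven luciferase output was then read by luminescence.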

Assay [15] in a line: qHTS assay to identify small molecule antagonists of the estrogen related receptor (ERR) signaling pathway from Tox21 library - cell viability counter screen (AID 1224834). Further: nearly all actives have a fitted effect of over 30% in size. The essentials:
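In this quantitative HTS format, ERR cells receive compounds in DMSO and are incubated for 17.5 h at 37 C. Live-cell protease activity is then detected with CellTiter-Fluor.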

Assay [16] has as its target Luciferin 4-monooxygenase (Photinus pyralis) (UniProt P08659). Nature of the assay: qHTS assay to identify small molecule inhibitors of firefly luciferase (AID 1224835). Further: nearly all actives have a fitted effect of over 25% in size. Further: potency means the concentration at half of the fitted maximal effect. Summed up:
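Quantitative HTS format; KM concentrations of both substrates. Purified P. pyralis FLuc activity quantified from luminescence images.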

Assay [17] is described as follows: qHTS assay to identify small molecule agonists of the constitutive androstane receptor (CAR) signaling pathway - cell viability counter screen (AID 1224836). Further: nearly all actives have a fitted effect of over 45% in size. The essentials:
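Cell viability multiplexed with the CAR agonist screen: CellTiter-Fluor fluorescence after 23 hr at 37 C. HepG2-CYP2B6-hCAR cells got compounds at 15 concentrations with PK11195 at 0.75 uM final.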

For assay [18], the target named is Nuclear receptor ROR-gamma (Homo sapiens) (UniProt P51449). Nature of the assay: qHTS assay to identify small molecule antagonists of the retinoid-related orphan receptor gamma (ROR-gamma) signaling pathway (AID 1159521). Summed up: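 Antagonist read-out: drop in luminescence (ONE-Glo) from an RORE-LUC reporter in CHO cells with doxycycline-inducible ROR-gamma; 2 hr compound pretreatment, 1 uM doxycycline, 16 hr incubation at 37 C.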

Structures are written as SMILES. Values joined by “and” are separate entries in the source; they are usually repeats but may differ in a detail not shown here. Equal values may be shown once. Inconclusive results are not listed. The source holds several records for some structures; these can differ, active in one and inactive in another. Active and inactive are the calls of the source. Unless noted, the call rests on the fitted dose curve; in most records, active means well fitted curve in the direction sought with a large enough effect in the repeat runs; inconclusive means weak or mixed curves; inactive means no such curve, though single readings can be large; an effect the other way counts as inactive or inconclusive.

Retinoic acid receptor RXR-alpha (Homo sapiens), sequence (P19793 whole entry, looked up): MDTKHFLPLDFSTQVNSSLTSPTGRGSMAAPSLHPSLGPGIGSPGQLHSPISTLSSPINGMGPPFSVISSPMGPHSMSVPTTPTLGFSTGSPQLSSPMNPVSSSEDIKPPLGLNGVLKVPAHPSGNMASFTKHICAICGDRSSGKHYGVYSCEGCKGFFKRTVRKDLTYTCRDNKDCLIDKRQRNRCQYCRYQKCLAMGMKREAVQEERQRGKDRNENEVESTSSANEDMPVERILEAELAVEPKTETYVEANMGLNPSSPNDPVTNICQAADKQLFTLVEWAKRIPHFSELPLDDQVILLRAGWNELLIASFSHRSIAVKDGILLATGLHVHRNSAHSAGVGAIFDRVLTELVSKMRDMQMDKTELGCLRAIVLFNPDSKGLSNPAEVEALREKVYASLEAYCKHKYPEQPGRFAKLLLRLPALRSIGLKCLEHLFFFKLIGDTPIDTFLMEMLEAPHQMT
Luciferin 4-monooxygenase (Photinus pyralis), sequence (P08659 whole entry, looked up): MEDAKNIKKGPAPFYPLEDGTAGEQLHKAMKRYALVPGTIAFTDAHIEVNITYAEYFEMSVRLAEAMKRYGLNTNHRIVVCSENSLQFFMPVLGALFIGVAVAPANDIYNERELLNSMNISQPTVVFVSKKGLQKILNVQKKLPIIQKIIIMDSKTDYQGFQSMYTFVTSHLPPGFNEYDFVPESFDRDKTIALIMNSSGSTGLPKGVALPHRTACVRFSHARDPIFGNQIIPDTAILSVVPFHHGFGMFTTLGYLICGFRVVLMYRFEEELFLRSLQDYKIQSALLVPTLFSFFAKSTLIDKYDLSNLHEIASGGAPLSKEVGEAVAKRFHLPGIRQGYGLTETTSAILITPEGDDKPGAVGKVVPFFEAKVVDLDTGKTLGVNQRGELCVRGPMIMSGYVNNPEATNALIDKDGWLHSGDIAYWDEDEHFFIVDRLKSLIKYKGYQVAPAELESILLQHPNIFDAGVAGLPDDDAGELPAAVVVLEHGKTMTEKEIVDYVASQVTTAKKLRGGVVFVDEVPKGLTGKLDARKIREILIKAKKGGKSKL

`CC(C)C1(C)N=C(c2nc3ccccc3cc2C(=O)O)NC1=O` (stereo unspecified): the outcome in assay [1], in assay [2], in assay [3], in assay [4], in assay [5] and in [6] was inactive. In addition, the compound was called inactive in [12]. The Potency result in [7], in assay [8], in [9], in assay [10], in assay [11] and in assay [13] was “inactive” in each case. Moreover, the Potency entry in assay [14], in assay [15] and in assay [16] was “inactive” throughout.
Consider `COCCl`, for which the compound was called inactive in [1], in assay [3], in assay [4], in [5], in [6] and in assay [12]. For the same compound, the Potency entry in assay [7], in [8], in [9], in assay [10], in [11] and in assay [13] was “inactive” each time. In addition, the Potency result in assay [14], in [15], in [16] and in assay [17] was “inactive” each time.
As to `CN(C)N=O`, the outcome in assay [1], in assay [2], in assay [3], in assay [4], in assay [5] and in [6] was inactive. The compound was classed as inactive in assay [12]. Also, the Potency result in [7], in assay [18], in assay [8], in assay [9], in assay [10] and in assay [11] was “inactive” in each case. Also, the Potency result in [13], in assay [14], in assay [15], in assay [16] and in assay [17] was “inactive” throughout.
On to `CC(C)(C)OOC(C)(C)C`, for which the compound was classed as inactive in assay [1], in assay [3], in assay [5], in [6] and in assay [12]. Further, the Potency result in [7], in [18], in [8], in [9], in [10] and in [11] was “inactive” each time. Also, the Potency entry in [15], in [16] and in [17] was “inactive” in each case.
With `Cc1ccccc1O`, the result in assay [1], in assay [3], in assay [5], in [6] and in [12] was inactive. For the same compound, the Potency entry in assay [7], in [18], in [9], in assay [10], in [11] and in assay [13] was “inactive” each time. Further, the Potency entry in assay [14], in assay [15] and in assay [16] was “inactive” each time.
Turning to `CCOC(=O)c1ccccc1C(=O)OCC`, the compound was classed as inactive in [1], in assay [3], in [4], in [5], in assay [6] and in assay [12]. Also, the Potency entry in assay [7], in [8], in assay [9], in [11], in [13] and in [14] was “inactive” in each case. Moreover, the Potency result in assay [15] and in assay [16] was “inactive” throughout.
For `Nc1ccc(Oc2ccc(N)cc2)cc1`, the compound was classed as inactive in [1], in [2], in assay [3], in assay [5], in assay [6] and in assay [12]. For the same compound, the Potency result in assay [7], in [9], in [10], in assay [11], in [13] and in assay [15] was “inactive” each time. Further, the Potency result in assay [17] is “inactive”. The Potency entry in assay [16] is “inactive and 63.3 µM (active)”.
For `[N-]=[N+]=[N-]`, the outcome in [1], in assay [3], in [4], in assay [5], in assay [6] and in [12] was inactive. In addition, the Potency result in assay [7], in assay [9], in assay [10], in assay [11], in [15] and in assay [16] was “inactive” throughout. Moreover, the Potency entry in assay [17] is “inactive”.
`Cc1ccc(N)cc1N`: the call in assay [1], in [2], in assay [3], in [5], in [6] and in [12] was inactive. For the same compound, the Potency entry in assay [7], in [18], in [8], in assay [9], in assay [11] and in assay [15] was “inactive” each time.

Values taken from PubChem BioAssay (Tox21).
